# D1 PAM: Potentiators of Human D1 Dopamine Receptor: qHTS | D(1A) dopamine receptor (Homo sapiens), P21728 | potentiation, % at 10 µM | AID 504651, 2011 | HEK293 TREx D1 cells, calcium flux, dopamine EC20 potentiation | 0.036% of 360,000 active; in the data active = potentiation above about 30%
# D3 antag: qHTS of D3 Dopamine Receptor Antagonist: qHTS; D3R cells, DiscoveRx beta-arrestin luminescence, antagonist mode; stronger effect = lower value; max response, negative = inhibition, %; 2.5% of 360,000 active; AID 652054, 2013; in the data active = max response below about -50%; inconclusive = no clear call, values can overlap the other calls
# Target sequence (P35462 whole entry, looked up): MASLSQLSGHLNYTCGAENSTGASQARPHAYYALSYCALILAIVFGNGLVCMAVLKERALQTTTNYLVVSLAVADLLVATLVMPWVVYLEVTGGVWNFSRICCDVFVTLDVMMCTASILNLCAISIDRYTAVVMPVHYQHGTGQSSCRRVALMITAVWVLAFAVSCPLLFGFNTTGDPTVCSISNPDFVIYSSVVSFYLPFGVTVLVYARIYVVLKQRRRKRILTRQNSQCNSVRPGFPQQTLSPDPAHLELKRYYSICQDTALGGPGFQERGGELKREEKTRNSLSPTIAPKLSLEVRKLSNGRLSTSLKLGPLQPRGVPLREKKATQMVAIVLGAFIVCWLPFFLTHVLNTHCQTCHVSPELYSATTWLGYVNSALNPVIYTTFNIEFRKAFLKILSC
#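 Cells expressing the human receptor were seeded at 1500 cells/well, incubated overnight at 37 degrees C in 5% CO2, then exposed to library compounds with dopamine controls for 90 minutes at 37 degrees C before luminescent detection.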
# D1 ag: Allosteric Agonists of the Human D1 Dopamine Receptor: qHTS. HEK293 T-REx D1 cells, calcium flux, agonist mode. activation, % at 2 µM. 1% of 360,000 active; in the data active = activation above about 30%
#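 Tetracycline-induced HEK293 TREx D1 cells, force-coupled to calcium signalling, were dye-loaded with a no-wash calcium kit. Compound was pin-added after a 10 s baseline. Fluorescence was read kinetically at 1 cycle/s for 180 s, with calcium rises flagged as agonism.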
# DRD3 agonist: qHTS of D3 Dopamine Receptor Agonist: qHTS; D(3) dopamine receptor (Homo sapiens), P35462; D3R DiscoveRx beta-arrestin cells, luminescence, 90 min; max activation, %; 0.58% of 410,000 active; in the data active = max activation above about 30%
#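 Cells at 1500/well, incubated overnight, then treated with pinned compounds (dopamine as control) for 90 min at 37 degrees C. DiscoveRx reagent added for 30 - 60 minutes at room temperature; luminescence read.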
# D1 antagonist: Antagonist of Human D 1 Dopamine Receptor: qHTS. D(1A) dopamine receptor (Homo sapiens), P21728. HEK293 TREx D1 cells, calcium flux, dopamine EC80; stronger effect = lower value. activity change, negative = inhibition, % at 10 µM. 3.2% of 360,000 active. AID 504652, 2011; in the data active = activity change below about -30%
#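 Calcium flux readout: force-coupled, inducible Hek293 Trex D1 line, cells induced overnight at 30 C with tetracycline, dye-loaded 30–90 min at RT. Antagonism scored against EC80 dopamine challenge given 180 s after compound.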
# A number is an active result; – = inactive; ? = inconclusive; · = no result shown; ! = a repeat was not active. Hits are enriched below; roughly 6% of the tested compounds scored in any of these assays.
SMILES,D1 PAM,D3 antag,D1 ag,DRD3 agonist,D1 antagonist
CCOc1cc(CN2CCN(CCOCCO)CC2)ccc1OC,–,–,–,–,–
CCC(=O)N1CCc2cc(CNC(=O)c3ccc(F)cc3)ccc21,–,·,–,–,–
O=C(O)C1=C(CSc2nnnn2CS(=O)(=O)O)CS[C@@H]2[C@H](NC(=O)[C@H](O)c3ccccc3)C(=O)N12,·,·,·,–,·
Cc1cc(N2C(=O)C(O)=C(C(=O)c3cccs3)C2c2cccc(O)c2)no1 (configuration not stated),–,–,–,–,–
COc1cccc(N2CCN(S(=O)(=O)c3ccc4c(c3)NC(=O)CS4)CC2)c1,–,–,–,–,-32
COc1ccc(-n2ncc(C(=O)N3CCN(c4cc(C)ccc4C)CC3)c2C2CCN(C(=O)OC(C)(C)C)CC2)cc1,–,·,–,–,-31
Cc1ccc(NC(=O)c2nc(S(=O)(=O)Cc3ccccc3)ncc2Cl)cc1,–,-86,–,–,–
Nc1nc(-c2ccccn2)nc(N)c1Cc1ccccc1F,–,–,–,–,–
CCCN1CCC(NC(=O)CCc2nnc(-c3ccccc3)o2)CC1,–,-53,–,–,–
Cc1cc(C)c2c(=O)n(CC(=O)Nc3cccc(Cl)c3C)sc2n1,–,–,37.4,–,–
COc1ccc(CN2CCC(CO)(Cc3cccc(C(F)(F)F)c3)CC2)cc1Cn1cccn1,–,–,34,–,–
COC(=O)C(C)(C)ONC(=O)Nc1ccccc1Cl,–,–,–,–,–
O=[N+]([O-])c1cc(Cl)ccc1N1CCCC1,–,–,–,–,–
Cc1c(Cl)cccc1-n1ncc(C(=O)NC2CCCC2)c1C1CCN(C(=O)OC(C)(C)C)CC1,–,·,–,–,-80
COc1ccc(C2=NOC(Cn3nc(C(=O)NCc4cccc(Br)c4)cc3-c3ccccc3)C2)cc1 (configuration not stated),·,–,·,–,·
COc1ccc(C(=O)N2CCC(N3CCN(c4ccccc4)CC3)CC2)cc1,–,–,–,–,–
Cc1ccc(S(=O)(=O)Nc2ccc3c(c2)nc(CN2CCCC2)n3C)cc1,–,?,49.4,–,–
CCN(CC)CCNC(=O)c1ccc2c(=O)n(C3CCCC3)c(=S)[nH]c2c1,–,–,30,–,-40
CCCCN(C)S(=O)(=O)c1ccc(C(=O)Nc2nnc(CSC)o2)cc1,–,-98,–,–,–
CCOC(COC(=O)c1ccccc1C(=O)O)c1ccccc1 (configuration not stated),·,–,·,–,·
Cc1ccc(-c2cn3cccnc3n2)cc1NC(=O)Cc1ccccc1,–,·,–,–,-72.7
Cc1c(C)n(C)c2ccc(C(=O)NCCCN3CCCC3)cc12,–,–,–,–,–
CC(=O)Nc1sc(N/N=C/c2ccc(C)cc2)nc1-c1ccc(C)cc1,–,–,–,–,–
CN1c2ccccc2C(O)=C(C(=O)Nc2ccccc2)S1(=O)=O,·,–,·,–,·
COc1ccc(CCCc2nnc(SCC(=O)Nc3ccccc3F)o2)cc1C,–,·,–,–,–
SMILES,D1 PAM,D3 antag,D1 ag,DRD3 agonist,D1 antagonist
Cc1ccccc1NS(=O)(=O)c1ccc2[nH]c(=O)[nH]c2c1,–,–,–,–,–
NC(=O)C1CCN(C(=O)Nc2csc3ccccc23)CC1,–,–,–,–,-61
Clc1ccccc1-c1ccc(CN2CCN(c3ccccc3)CC2)o1,–,-67,–,–,–
O=C1OC(c2ccccc2)(c2cc(Br)ccc2O)c2ccccc21 (configuration not stated),·,–,·,–,·
CC1(C)S[C@@H]2[C@H](NC(=O)C(N)c3ccccc3)C(=O)N2[C@H]1C(=O)OC1OC(=O)c2ccccc21 (some centres not stated),·,·,·,–,·
O=C(N/N=C/c1ccc(O)cc1)c1ccc(NC(=O)c2ccccc2Br)cc1,–,?,–,–,-47
Cn1cc(/C=N/n2cnc3scc(-c4ccccc4)c3c2=O)c2ccccc21,–,–,–,–,-44
COc1ccc(-c2ccc(-c3nc4ccc(C)cn4c3NC3CCCCC3)cc2OC)cc1,–,–,–,55!,–
O=C(N/C(=C/c1cccnc1)C(=O)N1CCCCCC1)c1cccc(Br)c1,–,–,–,–,-39
COc1ccc(-c2ccc(C(=O)Nc3ccc(C(C)C)cc3)c3occc23)c(C)c1,·,–,·,–,·
CC(CCCN(C)C)C(Cc1ccccc1)c1ccccc1 (configuration not stated),·,-69,·,–,·
CCn1c(C(=O)NC(C)c2ccc3c(c2)OCCO3)cc2sccc21 (configuration not stated),–,?,–,–,-31.6
CC(C)(C)n1nnnc1C(c1ccccc1)N1CCN(c2ncccc2C(F)(F)F)CC1 (configuration not stated),·,–,·,–,·
Cc1ccc(-n2c(SCc3ccccc3C)nc3[nH]ncc3c2=O)cc1C,–,·,–,–,-78
Cc1ccc(Cl)cc1NC(=S)N/N=C/c1cccc2ccccc12,–,-53,–,–,–
CN(Cc1ccccc1)S(=O)(=O)c1ccc(NC(=O)c2cc(=O)c3ccccc3o2)cc1,–,·,–,–,–
CCC(=O)OCCNc1cc(Sc2nc3ccccc3s2)c2nonc2c1[N+](=O)[O-],–,-87.8,–,–,–
CCCCc1c(C)nc(Nc2ccc(OC)cc2)[nH]c1=O,–,–,–,–,-37
CCOc1ccc(NS(=O)(=O)c2ccc(C(=O)NCC3(N(C)C)CCCCC3)cc2)cc1,–,–,–,–,–
Cc1cccc(NC(=O)Oc2ccc(Cl)c3cccnc23)c1,·,-120,·,–,·
CC(=O)c1cccc(NC(=O)CSc2ccc(-c3ccco3)nn2)c1,–,–,–,–,-56.5
Nn1c(SCc2cccc(Br)c2)nnc1-c1cccnc1,–,–,–,–,–
CCN(CC)CCOc1ccc(Br)cc1,–,-119,–,–,–
Nc1nc(-c2ccc3c(c2)CCCC3)cs1,–,–,–,–,–

# Assay outcomes: PubChem BioAssay, National Center for Advancing Translational Sciences (NCATS)
